High-throughput results: PubChem BioAssay, National Center for Advancing Translational Sciences (NCATS)
Shown are actives, neighbours in structure and some others; about 4.7% of the full set was active somewhere.
D1 potentiator – human D1 dopamine receptor positive modulation; P21728; HEK293 TREx D1 cells, calcium flux, dopamine EC20 potentiation; potentiation, % at 10 µM; actives 0.036% (n = 360,000); AID 504651; in the data active means potentiation above about 30%
Target sequence (P21728 whole entry, looked up): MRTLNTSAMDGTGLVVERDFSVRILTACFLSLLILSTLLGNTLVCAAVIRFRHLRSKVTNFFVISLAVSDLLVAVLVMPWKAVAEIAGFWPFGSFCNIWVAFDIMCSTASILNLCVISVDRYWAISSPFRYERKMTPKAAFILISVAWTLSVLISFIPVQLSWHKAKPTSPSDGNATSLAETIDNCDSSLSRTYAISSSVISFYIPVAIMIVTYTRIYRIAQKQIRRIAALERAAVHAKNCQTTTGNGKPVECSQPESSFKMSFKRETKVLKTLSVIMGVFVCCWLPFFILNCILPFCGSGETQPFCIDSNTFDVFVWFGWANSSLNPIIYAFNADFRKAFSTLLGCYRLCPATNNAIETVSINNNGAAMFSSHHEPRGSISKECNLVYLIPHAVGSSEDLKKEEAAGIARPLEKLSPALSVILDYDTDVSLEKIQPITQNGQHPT
D1 agonist – human D1 receptor agonism. activation, % at 2 µM. actives 1% (n = 360,000). HEK293 T-REx D1 cells, calcium flux, agonist mode
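Inducible HEK293 T-REx D1 cells, force-coupled to calcium signalling, were plated at 4000 cells/well with tetracycline and held overnight at 30 C. After no-wash calcium dye loading, compound-evoked calcium rise over 180 s flagged agonists.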
TRHR ag – activates the human TRH receptor; actives 0.18% (n = 360,000); AID 493084; activation, % at 2 µM; TRHR cells, calcium flux fluo-8, FDSS agonist mode
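Agonist-mode FDSS calcium read (Ex 480/Em 530, 1 s cycles) in 1536-well TRHR cells with fluo-8 dye, after 10-cycle baseline and 23 nL compound addition; TRH at EC20 (10 nM final) added afterwards for the enhancer phase.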
TRHR PAM – TRH receptor (human) allosteric enhancement. TRHR cells, fluo-8 calcium fluorescence, EC20 TRH enhancement. enhancement, % at 2 µM. actives 0.66% (n = 360,000). AID 493056; in the data active means enhancement above about 30%
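TRHR-expressing cells loaded with fluo-8 calcium dye were read kinetically (ex 480/em 530) during compound addition, then stimulated with an EC20 of TRH (10 nM final). Enhancement of the Gq-mediated intracellular calcium response was scored.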
D1 antagonist – blocks dopamine activation of the human D1 receptor; P21728; HEK293 TREx D1 cells, calcium flux, dopamine EC80; active compounds read low; activity change, negative = inhibition, % at 10 µM; actives 3.2% (n = 360,000); in the data active means activity change below about -30%
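Allosteric or orthosteric antagonism assessed as attenuation of the calcium response to EC80 dopamine, added 180 s after compound, in induced HEK293 Trex D1 cells loaded with no-wash calcium dye.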
Numbers stand for hits; – = inactive; · = not tested or not shown; ! = a repeat was not active. Unless noted, no stated cut-off is given here; in the data, active means activation above about 30%; inactive means the rest.

SMILES	D1 potentiator	D1 agonist	TRHR ag	TRHR PAM	D1 antagonist
CC(NCCC1(Cc2ccccc2Cl)CCOC(C)(C)C1)c1cccs1 (configuration not stated)	–	47	–	–	–
O=C(CSc1nc2ncccc2[nH]1)NCCc1ccccc1	–	–	–	–	-38.9
COc1ccc(NC(=S)Nc2ccc3nccnc3c2)cc1	–	–	–	–	-34
COc1ccccc1NC(=O)COC(=O)Cc1c[nH]c2ccccc12	–	–	–	–	–
O=C1CCCC2=C1C(c1ccc(O)c(O)c1)c1c(ccc3ncccc13)N2 (configuration not stated)	–	–	–	–	–
CCCn1c(=O)c(C(=O)NNC(=O)Cc2ccccc2)c(O)c2ccccc21	–	–	–	33	–
COc1cccc(-c2oc3ccc(C)cc3c(=O)c2O)c1	–	61	–	–	–
CCOCCCNC(=S)N1CCN(c2nc(-c3ccc(F)cc3)cs2)CC1	–	–	–	–	-31.5
c1ccc(N2OCC3Cn4c(nc5ccccc54)C32)cc1 (configuration not stated)	–	–	–	–	-36
CCOc1ccc(S(=O)(=O)NCc2nc3cccnc3n2Cc2ccccc2OC)cc1	–	–	–	–	–
Cc1[nH]c2ccc(F)cc2c1CCN(Cc1ccco1)C(=S)NC(C)(C)C	–	–	–	–	-43
COc1cccc(C(=O)Nc2c3c(nn2-c2ccc(Cl)cc2)CS(=O)(=O)C3)c1	–	–	–	–	-33
CCn1c(CN2CCOCC2)nc2cc(NC(=O)c3ccc([N+](=O)[O-])cc3)ccc21	–	–	–	–	–
c1ccc(-c2nc(N3CCCCC3)nc3ccccc23)cc1	–	–	–	–	–
Cn1cc(-c2cc3n(n2)CCC(=O)N3CC(=O)O)c2ccccc21	–	–	–	43.4	–
O=C(Nc1ccc2c(c1)CCCN2C(=O)c1cccs1)c1cccc(F)c1	–	–	–	–	-36
O=C(Cn1nnc2ccccc2c1=O)NC1CCCCC1	–	–	–	–	-43
COCCNC(=O)/C(C#N)=C/c1cc(C)n(-c2ccc(C)cc2)c1C	–	–	–	–	-64
COc1ccc(CCNC(=O)Cc2c(C)c3cc4c(C(C)(C)C)coc4c(C)c3oc2=O)cc1	–	–	–	–	–
Cc1ccccc1-c1nc(CS(=O)CC(=O)NCCc2ccc(Cl)cc2)c(C)o1 (configuration not stated)	–	34!	–	–	-65!
CCN(CC)c1nn2c(=O)c(C(=O)NCCc3cccc(C)c3)cnc2s1	–	–	–	–	–
CC(C)(C)NC(=O)c1cc(-c2ccccc2)n[nH]1	–	–	–	–	-32
COc1cccc(CNC(=O)CN2C(=O)N(c3c(C)cccc3C)S(=O)(=O)c3ccccc32)c1OC	–	–	–	–	–
Cc1cc2n(n1)CCC(=O)N2Cc1ccc(C(=O)Nc2ccc(F)cc2F)cc1	–	–	–	–	–
COC(=O)c1ccc(CSCc2ccc(C#N)cc2)cc1	–	–	–	–	-35
SMILES	D1 potentiator	D1 agonist	TRHR ag	TRHR PAM	D1 antagonist
CCCCC1CCC(C(=O)N2CC(=O)Nc3ccc(Cl)cc3C2c2ccc(F)cc2)CC1 (configuration not stated)	–	–	–	–	–
O=C(c1ccncc1)c1ccc(N2CCN(C3CC(=O)N(Cc4cccs4)C3=O)CC2)cc1 (configuration not stated)	–	–	–	–	-39
O=C(NCc1c(Cl)cccc1Cl)c1ccc2nnsc2c1	–	–	–	–	-44
COCCNC(=O)CCCn1c(SCC(=O)c2ccc(Br)cc2)nc2c(sc3ccccc32)c1=O	–	–	–	–	–
CCN(CC)c1ccc(NC(=O)C2CCCN(S(=O)(=O)c3ccc4c(c3)oc(=O)n4C)C2)c(C)c1 (configuration not stated)	–	–	–	–	–
C=CCn1c(SCCC)nc(O)cc1=O	–	128.2	–	–	–
N#Cc1c(NC(=O)CS(=O)(=O)c2ccc(Cl)cc2)sc2c1CCCCC2	–	–	–	–	·
O=C(CSc1nc2ccc(NC(=O)C3CCCCC3)cc2s1)NCC1CCCO1 (configuration not stated)	–	–	–	–	–
CN(CC(=O)Nc1ccc(OC(F)(F)F)cc1)C(=O)/C=C/c1cc2c(cc1[N+](=O)[O-])OCO2	–	–	–	–	-49
O=C(Nc1nc2ccc(F)cc2s1)c1nc(S(=O)(=O)Cc2ccccc2)ncc1Cl	–	–	–	–	–
COc1cc(Cn2c(-c3ccc(O)c(OC)c3)nc3ccccc32)ccc1O	–	–	–	–	–
CCOC(=O)N1CCC(NC(=O)c2ccc3c(c2)N(Cc2cc(C)ccc2C)C(=O)c2ccccc2S3=O)CC1 (configuration not stated)	–	–	–	–	–
COc1ccc(-c2[nH]ncc2C(=O)NCc2cccc(F)c2)cc1	–	–	–	37	–
Cc1ccc(NC(=O)Cn2c(CCC(=O)O)ccc2-c2cccs2)cc1Cl	–	–	–	–	-68.9
CCOC(=O)c1oc2ccc(CNC(C)(C)C)c(Cl)c2c1C	–	–	–	–	-52
CCNc1ccc(-c2nc(-c3ccco3)no2)cc1[N+](=O)[O-]	–	–	–	–	–
C=CCOC(=O)Nc1snnc1C	–	–	–	–	–
Cc1cccc(COC(=O)Nc2ccc(NC(=O)c3ccccc3Cl)cc2)c1	–	–	–	–	-56.2
COc1ccc(CCN(C)Cc2ccc(OC)c(OCc3ccccc3)c2)cc1OC	–	–	–	–	–
Cc1ccc(-n2ncc(C(=O)N3CCCCC3)c2C2CCN(C(=O)OC(C)(C)C)CC2)c(C)c1	–	–	–	–	–
CC1=C(C(=O)OCc2ccccc2)C(c2cccc3ccccc23)NC(=O)N1CCCC(=O)O (configuration not stated)	–	–	–	–	-39.2
CCCCn1c(=O)c2oc3ccccc3c2n(Cc2ccc(C)cc2)c1=O	–	–	–	–	–
Cc1ccc(Cl)cc1-n1c(=O)cc(N2CCN(c3ccc(F)cc3)CC2)[nH]c1=O	–	–	–	–	–
COc1cc(/C=C2/CC/C(=C/c3ccc(O)c(OC)c3)C2=O)ccc1O	–	78	–	–	–
COc1ccc([C@H]2CC(=O)C=C(c3cc(OC)ccc3OC)C2)cc1	–	–	–	–	-34.5
SMILES	D1 potentiator	D1 agonist	TRHR ag	TRHR PAM	D1 antagonist
COc1ccc(C(C)=O)cc1COC(=O)c1c(C)noc1C	–	–	–	–	-43.7
CCOc1cc(/C=N/NC(=O)C(=O)NCc2cccnc2)ccc1O	–	–	–	–	-35
COC(=O)c1ccc(OC(=O)c2cccnc2)cc1	–	–	–	–	–
O=S(=O)(NCCc1csc2nc(-c3ccc(F)cc3)nn12)c1ccc(Oc2ccccc2)cc1	–	–	–	–	·
CCCN1C(C(=O)c2ccccc2)=C(OC(=O)COc2ccc(C)cc2)c2ccccc2S1(=O)=O	–	–	–	–	–
COc1cc(C(=O)NCCc2cn3ccccc3n2)cc(OC)c1OC	–	–	–	30	–
Nc1ccc(S(=O)(=O)N2CCOCCOCCOCCOCCOCC2)cc1	–	–	–	–	–
